Experimental data: ChEMBL document CHEMBL3988442, “University of Dundee, Small-Polar-MMV Screening Library” (2021)
In all, about 66,000 compounds went through this assay and about 960 (1.5%) showed an effect of 50% or more. What follows is part of a selection rich in strong results, with near analogues and random picks from the rest.

System: Trypanosoma brucei
Assay: Trypanosoma brucei 72 hour study
Format: functional, organism-based
Design: scale not given: in the data most compounds retested in dose-response had high values

**Q.** With O=C(O)C1CCCN1c1nc(-c2ccc(Cl)cc2)cc(C(F)(F)F)n1 (centres undefined) as the compound, how does the “Percent Effect” value (30 µM, 30.03 µM) read?
**A.** -38.97%

**Q.** For COc1c(C)cnc(CN(C)C2CCOC3(CCOCC3)C2)c1C (centres undefined), which “Percent Effect” value (30 µM, 30.03 µM) is on record?
**A.** -25.65%

**Q.** Which “Percent Effect” value (30.3 µM, […]) does the source give for O=C1NCC(c2ccc(Cl)cc2)Cc2[nH]c(CCN3CCOCC3)nc21 (centres undefined) here?
**A.** -6.17%

**Q.** For O=C(O)C(F)(F)F.c1cncc(N2CCC3(CCCN(c4ccncc4)C3)CC2)c1, which “Percent Effect” value (30.3 µM, […]) is on record?
**A.** -3.759%

**Q.** For Cc1ccc2c(c1)C1(CCNCC1)CN2C(=O)C(C)C, which “Percent Effect” value (30.3 µM, […]) is on record?
**A.** -10.81%

**Q.** For COC(=O)c1ccc2c(-c3ccnc(N[C@@H](C)CO)n3)c[nH]c2c1, which “Percent Effect” value (30.3 µM, […]) is on record?
**A.** 47.11%

**Q.** Which “Percent Effect” value (30.3 µM, […]) does the source give for c1ccc(-c2nc(CCNc3nnc(C4CCC4)o3)no2)cc1 here?
**A.** 99.59%

**Q.** With COc1ccccc1NC(=O)NCCCn1nc2ccccn2c1=O as the compound, how does the “Percent Effect” value (30.3 µM, […]) read?
**A.** -15.65%

**Q.** With COc1cccc(Nc2nc(C3CCNCC3)c3ccccn23)c1.Cl as the compound, how does the “Percent Effect” value (30.3 µM, […]) read?
**A.** 24.37%

**Q.** With O=C(NCCC1COc2ccccc2O1)c1ccc(-c2cn[nH]c2)nc1 (centres undefined) as the compound, how does the “Percent Effect” value (30 µM, 30.03 µM) read?
**A.** 81.06%

**Q.** For COc1ccc(-c2ccc(C3CNCCO3)nc2)cc1.Cl (centres undefined), which “Percent Effect” value (30.3 µM, […]) is on record?
**A.** -17.4%

**Q.** With Cc1nn(C)c2nc(-c3ccccn3)nc(NC[C@@H]3CCCO3)c12 as the compound, how does the “Percent Effect” value (30 µM, 30.03 µM) read?
**A.** -82.13%

**Q.** Which “Percent Effect” value (30.3 µM, […]) does the source give for Cc1ccc(CN2CCC3(CC2)CC(c2cccnc2)C(=O)N3C)o1.O=C(O)C(F)(F)F.O=C(O)C(F)(F)F (centres undefined) here?
**A.** -49.66%

**Q.** Which “Percent Effect” value (30.3 µM, […]) does the source give for CCCc1nc(NCC(=O)N2CCOCC2)c2c(n1)c(C)nn2CC here?
**A.** -24.9%

**Q.** How did the “Percent Effect” value (30.3 µM, […]) turn out when COc1ccc(Cn2c(C3CCNCC3)cc3cccnc32)cc1.Cl was run?
**A.** 99.58%

**Q.** Which “Percent Effect” value (30.3 µM, […]) does the source give for Cc1nccn1CCCn1cncc1-c1ccc2c(c1)CCC(C)N2C.Cl (centres undefined) here?
**A.** 17.11%

**Q.** Cc1cc(C(F)(F)F)nn1CC(C)C(=O)Nc1cccnc1 (centres undefined) was tested. Which “Percent Effect” value (30.3 µM, […]) did it give?
**A.** -4.531%

**Q.** How did the “Percent Effect” value (30.3 µM, […]) turn out when CCc1ccc(C2NCCc3cc4c(cc32)OCCO4)cc1 (centres undefined) was run?
**A.** 67.24%

**Q.** For CN(C)c1ncc2c(O)nc(C3CCNCC3)cc2n1.Cl, which “Percent Effect” value (30.3 µM, […]) is on record?
**A.** -29.5%

**Q.** How did the “Percent Effect” value (30 µM, 30.03 µM) turn out when COc1ccc(C(C)NCCC(N)=O)cc1F (centres undefined) was run?
**A.** -19.58%

**Q.** For Cn1c(CCN2CCN(CCc3ccccc3)CC2)nc2ccccc21, which “Percent Effect” value (30 µM, 30.03 µM) is on record?
**A.** -13.15%

**Q.** Which “Percent Effect” value (30.3 µM, […]) does the source give for COc1ccccc1CC1CCN(C(=O)CCN2CCOC2=O)CC1 here?
**A.** 4.544%

**Q.** Cc1ccc(CN2CC[C@H]3C[C@H](C(=O)N(C)C)O[C@H]3C2)cc1.O=C(O)C(F)(F)F was tested. Which “Percent Effect” value (30 µM, 30.03 µM) did it give?
**A.** 45.02%

**Q.** Which “Percent Effect” value (30 µM, 30.03 µM) does the source give for Cc1cc(N(C)CCN(C)C)n2nc(C)cc2n1 here?
**A.** -1.745%

**Q.** CCC1c2ccc(C)n2CCN1C(=O)Cn1cnc2sc(C)cc2c1=O (centres undefined) was tested. Which “Percent Effect” value (30.3 µM, […]) did it give?
**A.** 55.61%

**Q.** Which “Percent Effect” value (30.3 µM, […]) does the source give for Cn1nc(C(=O)N2CCOCC2)c2c1CN(CC1CC1)C2.O=C(O)C(F)(F)F.O=C(O)C(F)(F)F here?
**A.** -90.45%

**Q.** C1CCC(CNC2CCCN(Cc3noc(C4CC4)n3)C2)C1 (centres undefined) was tested. Which “Percent Effect” value (30.3 µM, […]) did it give?
**A.** 26.01%

**Q.** For COc1cccc(-c2cc(NCCN(C)C)nc3[nH]ccc23)n1, which “Percent Effect” value (30.3 µM, […]) is on record?
**A.** 96.05%

**Q.** C=C1C(C)(C)[C@H]2CC[C@]1(C(=O)N1CCC(Cn3cc(CO)nn3)CC1)C2 was tested. Which “Percent Effect” value (30 µM, 30.03 µM) did it give?
**A.** -32.31%

**Q.** How did the “Percent Effect” value (30.3 µM, […]) turn out when CCN(CC)C1COc2c(cc(Br)c(C)c2Br)C1=O (centres undefined) was run?
**A.** 52.72%

**Q.** CCc1ccc(NC(=O)N2C[C@H]3C[C@H](C(=O)NC4CCC4)[C@@H](C2)O3)cc1 was tested. Which “Percent Effect” value (30.3 µM, […]) did it give?
**A.** -16.27%

**Q.** With O=C(O)C(F)(F)F.O=C(O)C(F)(F)F.c1cnc(N2CCC3(CCN(CC4CC4)CC3)CC2)nc1 as the compound, how does the “Percent Effect” value (30.3 µM, […]) read?
**A.** 8.512%

**Q.** How did the “Percent Effect” value (30 µM, 30.03 µM) turn out when Nc1ncc2c(n1)CN(C1CCCC1)C2=O was run?
**A.** 49.38%

**Q.** Which “Percent Effect” value (30.3 µM, […]) does the source give for O=C(NCCc1ccn(-c2ccc(F)cc2)n1)C1CCCO1 (centres undefined) here?
**A.** 99.62%

**Q.** Which “Percent Effect” value (30 µM, 30.03 µM) does the source give for CC(C)n1ccnc1C1CCCN(c2ccnc3ccccc23)C1 (centres undefined) here?
**A.** 44.45%

**Q.** Which “Percent Effect” value (30.3 µM, […]) does the source give for COc1cccc(-c2ccnc(C3CCNCC3)c2)c1 here?
**A.** -11.36%

**Q.** With CCN1CCCC(O)(c2nc(C)c(CCOc3ccccc3F)s2)CC1 (centres undefined) as the compound, how does the “Percent Effect” value (30.3 µM, […]) read?
**A.** -7.056%

**Q.** How did the “Percent Effect” value (30 µM, 30.03 µM) turn out when O=C(Cn1ccc2c(Cl)cccc21)N[C@@H](C(=O)O)c1ccccc1 was run?
**A.** 60.67%

**Q.** Which “Percent Effect” value (30.3 µM, […]) does the source give for CN(C)c1ncc(C2Nc3cc(Cl)ccc3C3=NCCCN32)cn1.Cl (centres undefined) here?
**A.** 62.93%

**Q.** CCOC(=O)C1CCCCN1Cc1c[nH]nc1-c1ccc(F)cc1F (centres undefined) was tested. Which “Percent Effect” value (30.3 µM, […]) did it give?
**A.** -2.201%

**Q.** With NCC(c1ccccc1)N1CCc2sccc2C1 (centres undefined) as the compound, how does the “Percent Effect” value (30 µM, 30.03 µM) read?
**A.** 35.83%

**Q.** With COCCN1C2(CCN(Cc3nccs3)C2)c2ccccc2S1(=O)=O.O=C(O)C(F)(F)F (centres undefined) as the compound, how does the “Percent Effect” value (30.3 µM, […]) read?
**A.** -203.3%

**Q.** For COc1cccc(N2CCN(CC(O)c3ccc(C)cc3)CC2)c1 (centres undefined), which “Percent Effect” value (30 µM, 30.03 µM) is on record?
**A.** 17.53%

**Q.** Which “Percent Effect” value (30 µM, 30.03 µM) does the source give for Cc1nnc(N2CC[C@H](OCC3CC3)[C@@H](Cc3ccccc3)C2)s1.O=C(O)C(F)(F)F here?
**A.** -16.49%

**Q.** For Cc1ccc(-c2ccc(C3CNCCO3)nc2)cc1.Cl (centres undefined), which “Percent Effect” value (30.3 µM, […]) is on record?
**A.** 88.62%

**Q.** How did the “Percent Effect” value (30.3 µM, […]) turn out when CCc1cc(CN2CCCCC2c2ccc(F)cc2)on1 (centres undefined) was run?
**A.** -64.98%

**Q.** With CC(C)(C)c1ccc(C(=O)C2CCCN(C(=O)CNS(C)(=O)=O)C2)cc1 (centres undefined) as the compound, how does the “Percent Effect” value (30.3 µM, […]) read?
**A.** -41.24%

**Q.** Which “Percent Effect” value (30.3 µM, […]) does the source give for Cc1cnn(CCNCc2nc(CNC(=O)c3ccccc3)no2)c1 here?
**A.** 55.13%

**Q.** With CC(C)N1CCC2(CC1)CC(NCc1ccccn1)c1ccccc1O2.O=C(O)C(F)(F)F.O=C(O)C(F)(F)F.O=C(O)C(F)(F)F (centres undefined) as the compound, how does the “Percent Effect” value (30 µM, 30.03 µM) read?
**A.** 2.75%

**Q.** With O=C(C1CCCC1)N1CCC2(CC1)COCCN2CC1CC1.O=C(O)C(F)(F)F as the compound, how does the “Percent Effect” value (30.3 µM, […]) read?
**A.** -13.33%

**Q.** For CCN1CCC2(CC1)CC(NCc1ccncc1)c1ccccc1O2.O=C(O)C(F)(F)F.O=C(O)C(F)(F)F.O=C(O)C(F)(F)F (centres undefined), which “Percent Effect” value (30 µM, 30.03 µM) is on record?
**A.** 1.43%

**Q.** For O=C(CN1CCC(c2ccnn2CCO)CC1)NCc1ccco1, which “Percent Effect” value (10 µM) is on record?
**A.** -47.08%

**Q.** Which “Percent Effect” value (30 µM, 30.03 µM) does the source give for O=C(O)C(F)(F)F.O=C(c1ccno1)N1CC[C@@H]2O[C@H](COCCN3CCCC3)CC[C@@H]21 here?
**A.** 39.45%

**Q.** For CCCN(Cc1cnc2ccccc2n1)Cc1ccccc1OC, which “Percent Effect” value (30.3 µM, […]) is on record?
**A.** 99.59%

**Q.** With CCCN(Cc1ccccn1)Cc1ccccc1OC as the compound, how does the “Percent Effect” value (30.3 µM, […]) read?
**A.** -7.297%

**Q.** CCCN(Cc1nc2ccccc2[nH]1)Cc1ccccc1OC was tested. Which “Percent Effect” value (30.3 µM, […]) did it give?
**A.** 15.38%

**Q.** Which “Percent Effect” value (30 µM, 30.03 µM) does the source give for Cc1cccc(CN2CCn3cc(Cn4cccn4)nc3C2)n1.O=C(O)C(F)(F)F.O=C(O)C(F)(F)F.O=C(O)C(F)(F)F here?
**A.** -12.32%

**Q.** With O=C(O)C(F)(F)F.O=C(c1cnccn1)N1CCOC2(CCCN(c3ncccc3F)C2)C1 (centres undefined) as the compound, how does the “Percent Effect” value (30.3 µM, […]) read?
**A.** -33.25%

**Q.** Which “Percent Effect” value (30 µM, 30.03 µM) does the source give for O=C(O)C(F)(F)F.O=C(c1ccnnc1)N1CC[C@]2(C[C@H](Oc3ncccc3F)CO2)C1 here?
**A.** -5.807%
